Results: the supplement of paper PMC3334620
In all, about 33,000 sequences were measured (“E-score (-0.5 to 0.5)”: median about -0.015, highest 2% from about 0.3 on). The list comes from a sample in which the highest values are over-represented; it also holds similar and randomly drawn sequences.

These sequences were tested against T1, Abf1 (UniProt P14164) (assay: PBM E-score (8-mer binding enrichment) (E-score (-0.5 to 0.5)); higher = stronger / more preferred TF binding). Conditions: protein concentration: 200 nM; construct: GST-full length.
T1 sequence: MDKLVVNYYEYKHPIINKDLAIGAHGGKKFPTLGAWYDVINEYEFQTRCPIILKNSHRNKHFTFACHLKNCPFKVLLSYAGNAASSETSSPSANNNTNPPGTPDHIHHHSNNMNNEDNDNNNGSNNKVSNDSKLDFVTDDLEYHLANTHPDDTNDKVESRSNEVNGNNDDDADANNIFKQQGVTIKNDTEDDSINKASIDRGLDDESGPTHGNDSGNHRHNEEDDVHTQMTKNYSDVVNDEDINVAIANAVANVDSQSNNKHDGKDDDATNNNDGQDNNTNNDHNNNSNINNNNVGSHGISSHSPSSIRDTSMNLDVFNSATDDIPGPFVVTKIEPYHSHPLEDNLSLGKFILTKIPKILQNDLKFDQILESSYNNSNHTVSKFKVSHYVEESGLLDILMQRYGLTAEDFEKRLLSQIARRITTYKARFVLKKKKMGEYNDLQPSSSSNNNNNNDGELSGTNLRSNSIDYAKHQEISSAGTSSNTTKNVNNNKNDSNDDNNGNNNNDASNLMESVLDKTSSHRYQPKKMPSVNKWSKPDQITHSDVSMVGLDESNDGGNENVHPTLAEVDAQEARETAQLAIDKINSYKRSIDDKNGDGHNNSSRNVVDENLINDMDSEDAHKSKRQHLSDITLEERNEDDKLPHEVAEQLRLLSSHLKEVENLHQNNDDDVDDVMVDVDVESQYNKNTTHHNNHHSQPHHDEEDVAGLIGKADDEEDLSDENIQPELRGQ
Outline: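 Using PURExpress in vitro transcription/translation, GST-tagged yeast transcription factors were made in full-length or DNA-binding-domain form. These were applied at about 100-200 nM to double-stranded universal all-10-mer Agilent arrays, and bound protein was detected with fluorescent anti-GST. Scans were normalised with masliner before the Universal PBM Analysis Suite assigned E-scores to ungapped eight-base words pooled with their reverse complements.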

Sequence	PBM E-score
CGGCCCAC	-0.208
CACGGCAA	0.219
AACCGTGC	0.306
GTCCCAAC	0.0207
AACAGCAC	-0.13
CTCACTTC	-0.0359
GATCACGC	0.366
AACCAGAA	0.0884
GGTATTTA	0.0301
ATACGATC	0.307
ATCATCGA	0.175
AATCCAGG	0.0662
AGATATCC	0.232
AGTGACTG	0.175
ATTACGGC	0.184
ATCGTATA	0.326
AATCGAAA	0.126
AGGGAGGA	-0.187
GATCCTAA	0.0497
GACGGCAA	0.246
AGCCTGAG	-0.27
ACATCATC	0.328
CGTTGATC	0.247
CGAAGGGA	-0.118
ATCGTCAT	0.349

Sequence	PBM E-score
CAGACAAC	-0.0277
AGATAAGG	0.00618
CTCGTATA	0.241
CGTCATCA	0.349
AGACTTTA	0.0584
CAGGCTGA	-0.188
CATGACAA	0.238
AGCTCGTA	0.149
AAACCGCG	-0.0683
ACCGTGCT	0.139
ATCACCAT	0.254
CACAAGAG	-0.0119
GCTTTTTA	0.0686
AATGACAC	0.227
TCGAAAAA	0.157
ACTGACAA	0.129
AAAGAGAG	-0.214
AGTGTTCA	-0.11
CTCGTTTC	0.129
ACGATATC	0.321
GAAACCAC	-0.124
TCGATAAA	0.207
CTGTGAAC	0.0459
TGTACCAA	0.0776
ACGAAAAG	0.218

Sequence	PBM E-score
CATTGTGC	-0.115
AATATCAC	0.441
ACCCCTAC	-0.271
CACGATCG	0.339
ACACTCGA	-0.0221
CCGAACGG	-0.0461
CTCGTTTA	0.0984
CGAAGTGA	0.272
CCGTACCC	0.267
CGTGATAC	0.23
CTGGCACA	0.00341
ACCCGTAA	0.0373
AGCCAGAG	-0.0331
AGTTAACT	-0.0757
GGGGACGA	0.135
CCGTGACC	0.157
AACACTGA	-0.142
ATTACGAA	0.281
ATACGGCA	0.376
AGCGAGAA	-0.0126
ACGAAGAA	0.288
GCGTGCAA	0.0992
ACGTGTGA	0.213
CCACCTGA	-0.0561
CGCGGCGC	-0.00706

Sequence	PBM E-score
ATCACGGA	0.246
ATATCGTA	0.203
CGGATATA	0.185
AAAACGCA	0.00195
CGCCGTTC	0.331
GACGATAA	0.363
ATCACTTC	0.376
ATACCGGC	0.0536
CGGATGAA	0.211
GATCAACC	0.005
ATCACTTG	0.355
CATCCGAC	0.151
GGGCCGTA	0.244
GTCTAAAC	0.00585
ACGTATAG	0.186
AAATGGAC	0.0432
GCGTCCTA	-0.0099
AGCGTATG	-0.154
AACGCAAC	0.0366
GCCGTACA	0.294
TAGACGGA	0.122
TATGACAA	0.27
CGCATCAC	0.263
AAGTGACC	0.252
AGAGTGTG	-0.158

Sequence	PBM E-score
TAACGACA	0.31
GTTTCGTA	0.26
ATACGGTG	0.297
ATCGTGTA	0.376
ATGACACA	0.266
AAACCTGC	-0.168
GACCCTAA	0.012
GACGACGC	0.3
AACACTCG	-0.00319
GAATTGGA	-0.016
AAAGCTAG	-0.236
ATTTATCC	0.317
GTTTATTA	0.0803
CACGATCA	0.272
AACACTTG	-0.0627
CTCAATGA	0.0427
ATGATTGA	0.346
AAAGTGGC	-0.118
AATCATCG	0.179
GCTACAGA	-0.126
ACATACGA	0.356
AATATCAT	0.391
ACATGTCA	0.221
GCATACGA	0.0403
AATTCTGT	-0.144

Sequence	PBM E-score
TCCGAAGA	-0.0522
CAGCAGAG	-0.263
ATATGGTG	0.0579
ACGACAGG	0.05
CTGGATGA	0.0651
CACGACAA	0.25
TATCGTCA	0.33
CTGATACA	0.0567
ACAACCGG	0.0327
GGGATCAC	-0.0214
CATCCTCC	-0.127
ATTGTGGG	-0.127
ACCCGGGT	-0.155
ATCGCTAA	0.28
GCTCACGA	0.125
CAATATCA	0.283
GGTGACTA	0.149
GCACGATA	0.355
CGTGTGAA	0.311
GTGTGATA	0.327
ATTTCGTC	0.229
CACGGTTC	0.154
TATACATA	0.0494
GAGTGAGA	0.0215
CGTATTTC	0.316

Sequence	PBM E-score
TCGCGGAA	0.0001
GTGATAAA	0.412
AGTGACCA	0.308
CTCCTCCC	-0.201
AGTACTGA	-0.0709
GTACATAA	0.324
AAGAGAGT	-0.24
GGCGACAA	0.0843
CCGATACG	0.121
CTCCGGCC	-0.212
GCTGACAC	0.0512
AATTCTCG	0.162
AAATCACT	0.374
AAATGGGT	-0.0572
TACGTTAA	0.132
CATAGCAG	-0.126
CGATATAA	0.203
CATGGCGG	-0.0941
TATCACAA	0.25
AATGTCGG	-0.0313
ACACGAAG	0.269
ATGATATC	0.362
CATGATCA	0.33
CCGTACGA	0.451
AGGTATAG	-0.1

Sequence	PBM E-score
AGATACGA	0.223
CCGCACGA	0.376
ATTTCTTA	0.0563
ACCTCATA	0.195
GAATGAAA	-0.0868
CGGAGACG	0.0614
CACAACCC	-0.194
ATGTCACG	0.437
CGTCACGC	0.145
ATGACATA	0.401
CTAGTGAA	-0.202
CTAATGCC	-0.208
CTGCCATA	-0.0819
GGAGATGA	0.16
AAGGGACC	0.0128
CCATTTAG	-0.118
CCCTACGA	0.041
GCGTATGA	0.0421
AGACGATA	0.27
CCGTATCA	0.28
GCAGTTAA	-0.0142
TCCGACGA	0.392
ACCGACAA	0.115
TCGCACGA	0.317
AATGCCTA	-0.212

Sequence	PBM E-score
ACGAAGTC	0.152
AACGGCGT	0.227
CAGTCGAG	-0.177
GATACGAA	0.309
CTGACATA	0.0493
ATAATAAA	0.2
TCTCATCA	0.145
AGTACGAG	0.00494
AGGTATGC	0.0905
CTAGGAAG	-0.18
CAGTGACC	0.132
AGAAGGCG	-0.119
GTGTGACA	0.116
ATGATAGG	0.116
ACACTCAA	0.123
CCGATCCG	-0.0938
ATCATCGC	0.301
CGTCGTGC	0.315
CCTCGTGC	0.00335
ACGGTCGC	0.134
CCGAGTTA	0.0322
CTTGATAA	0.138
CAACGTTC	-0.145
ACAGAATC	-0.0766
ACCAAGAA	-0.00575

Sequence	PBM E-score
AAGCCCCC	-0.352
CGCCGTAC	0.315
TCGTATAA	0.4
GTAATAAA	0.313
ACGTAGAC	0.0202
TCGCACAA	0.167
CCTCACTA	0.159
ATCACCAC	0.356
GCGGCACA	0.112
ATACCCCA	0.0583
ATTTTCCG	0.1
AGCTACCC	-0.0429
CGACGTAA	0.123
ACTTACGA	0.325
CCAGTGAG	-0.251
AAGACAAA	0.127
GCATGTCA	0.225
TATTATAA	0.121
ACCGTATC	0.225
ACTCGTAA	0.173
AGCGGACT	-0.23
ATAATCAA	0.0595
ATCACCGG	0.101
ATCATTTA	0.305
ACGTACGC	0.114

Sequence	PBM E-score
TCGTGAGA	0.263
ACCAAGCT	-0.00876
ACCGTTGC	0.0812
CATACGCC	-0.00293
CCGTGTAA	0.217
GTGGTGTA	-0.0517
ACTCTGAT	0.043
ACTGGTAC	-0.0194
ACGAAACC	0.196
CACCCTGG	-0.33
GTATAAAA	0.356
GTGATTTA	0.317
GGAGACTA	-0.107
CATTCGCC	0.0362
GATCGTAC	0.151
ATCGGTCC	-0.295
AGGCCTTG	-0.302
CGTTACCC	-0.152
AGAGTGAT	0.387
CAAGATCA	0.16
CGTCGTAC	0.399
GTTACTCA	0.0462
AGGTGAGA	0.0141
ATGGTGGC	-0.387
CTACGAAA	0.122

Sequence	PBM E-score
CGCCCGCG	-0.0644
AAATATTA	0.217
GATCACAC	0.118
AATACTTC	-0.0521
CGAGAGAA	0.0467
ACGTGACT	0.174
ACGACATC	0.303
GGATAACA	0.0228
GGTGACCA	0.0526
GTCGTAAA	0.184
AGCCCACA	-0.0569
ATGCCACC	-0.148
AATCTCTC	0.0576
GATTGGTA	0.109
GCGATAAC	0.158
TCCCGAAA	0.0516
CGACGAAA	0.363
ACGAACCC	0.0128
ACACGGCG	0.305
ACATTGAA	0.0551
ACACGAAA	0.288
CGCGTGAC	0.303
CGTGATCC	-0.0112
TAATGACA	0.376
GTTACGAA	0.208

Sequence	PBM E-score
GGACGGTA	0.134
AATTCACT	-0.102
AAGTGACA	0.394
ATTCTGTA	0.14
TGGTGGAA	-0.0333
AGTCACTG	0.0546
AAGGTCGC	0.0476
CCGCCATC	-0.26
TACCAGTA	0.0685
AAGATAAC	0.171
CCGCCGTC	0.334
ACAGGTCA	-0.0348
ACTTCGTG	0.0796
TACGAAAA	0.297
CTACGGAA	0.139
GTCGTTTA	0.298
ATGTTCTG	0.093
ACGCCGTC	0.282
GGCCGGCA	-0.157
ATGAGAAG	0.117
AGGTGTCA	-0.0121
CCCCGGAC	-0.105
GGATATAA	0.298
ATTGTCAA	-0.0577
ATACGCGG	-0.114

Sequence	PBM E-score
AAAAGTTA	0.151
AAGGACAT	0.0941
ACAGCTAG	-0.181
AAGATCCT	0.0788
ACGTCGTA	0.228
GCGGCGAA	-0.106
GAACTCTC	-0.211
GATCGCCC	0.0433
CATCGTGG	0.0192
ATACCGAA	0.189
ATATAAAG	0.146
CGGTGATA	0.334
GATATAAC	0.307
GACGACCA	0.286
ACGATCGT	0.319
CGAACCAA	0.0494
ATTCGTAC	0.408
AAAGAGTG	-0.101
AAAGTGAC	0.343
CGCCGTAA	0.0647
AGCATCAC	-0.0618
GATTGTCA	0.268
